KB-3-1 cytotox: qHTS assay for MDR1-selective chemotherapeutics: Primary screen using the parental adenocarcinoma cell KB-3-1; KB-3-1 viability, CellTiter-Glo ATP luminescence, 72 h; hit rate 1.4% among 400,000; Potency, µM (highest dose often 46.1 µM), actives largely listed as cytotoxic; AID 1347075, 2019; further: potency means the concentration at half of the fitted maximal effect; nearly all actives have a fitted effect of over 60% in size
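Here the drug-naive KB-3-1 line serves as comparator for MDR sub-line selectivity; cells received compound titrations, 72 h at 37 °C, then CellTiter-Glo readout.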
IL-1B inflam inh: qHTS for Inhibitors of Inflammasome Signaling: IL-1-beta AlphaLISA Primary Screen; hit rate 4.7% among 360,000; THP-1 LPS/ATP IL-1B secretion, AlphaLISA, 16 h; stronger effect = lower value; activity change, % at 57.5 µM; in the data active means activity change below about -50%; inconclusive means mostly about -30% to -49%
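Secreted IL-1B measured by AlphaLISA bead assay after 16 h compound exposure of THP-1 cells; compounds (final up to 57.5 uM) added 1 h before LPS (250 ng/mL) and ATP (1.25 mM) stimulation; lower signal means less secretion.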
HT1080 IDH1KD tx: qHTS for induction of synthetic lethality in tumor cells producing 2HG: qHTS for the HT-1080-IDH1KD cell line | Potency, µM (top dose mostly 46.1 µM), for the others: top-dose activity, negative = toxicity, hits mostly cytotoxic | hit rate 2% among 360,000 | HT-1080 IDH1 knockdown viability, ATP luminescence, 48 h;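 further: potency means the concentration at half of the fitted maximal effect; 0% = DMSO wells and -100% = cell-free medium wells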
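Assay cells: HT-1080 with IDH1 knockdown, 750 per well, RPMI/5% FBS. Exposure: 48 h at 37 °C following 2 h pre-incubation. Read: CellTiter-Glo luminescence; fitted concentration-response, curve class assigned.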
HT1080-NT tox: qHTS for induction of synthetic lethality in tumor cells producing 2HG: qHTS for the HT-1080-NT fibrosarcoma cell line | HT-1080-NT fibrosarcoma viability, CellTiter-Glo ATP luminescence, 48 h | Potency, µM (top dose mostly 46.1 µM), without a hit: top-dose activity, negative = less viability, actives largely listed as cytotoxic | hit rate 1.6% among 360,000;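 further: NT is the 2HG producing partner of a matched IDH1 knockdown line; potency means the concentration at half of the fitted maximal effect; 0% = DMSO-treated cells and -100% = media-only wells without cells; nearly all actives have a fitted effect of over 55% in size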
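Viability of the 2HG-overproducing fibrosarcoma line after 48 hours of compound exposure at 37 degrees C was determined by luminescence with CellTiter-Glo, and concentration-effect curves were then fitted and categorized.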
KB-V1 cytotox: qHTS assay for MDR1-selective chemotherapeutics: Primary screen using the drug-selected MDR subline cells KB-V1 | KB-V1 MDR cells viability, CellTiter-Glo, 72 h | Potency, µM (highest dose often 46.1 µM), actives largely listed as cytotoxic | hit rate 3.4% among 400,000 | AID 1347076, 2019; further: potency means the concentration at half of the fitted maximal effect; nearly all actives have a fitted effect of over 60% in size
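Cytotoxicity toward P-gp-expressing KB-V1 cells was determined as loss of CellTiter-Glo luminescence after 72 h at 37 degrees C. Compounds were tested in quantitative HTS format across a concentration range, with curves fitted to normalized data.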
Active calls of the source: *; i = inactive; ? = inconclusive; . = no result given; ! = not confirmed by another sample; [ ] = remark or other dose. An excerpt weighted towards active compounds, which were near 8.8% of everything screened. Unless noted, the call rests on the fitted dose curve; in most records, active means well fitted curve in the direction sought with a large enough effect; inconclusive means small, poorly fitted or top-dose-only effect, or another doubt; inactive means no such curve, though single readings can be large; an effect the other way counts as inactive or inconclusive. Unless noted, on the % scale 0 is the no-effect control and ±100 the full control effect.

SMILES | KB-3-1 cytotox | IL-1B inflam inh | HT1080 IDH1KD tx | HT1080-NT tox | KB-V1 cytotox
COc1ccc2cc3[n+](cc2c1OC)CCc1cc2c(cc1-3)OCO2 | 7.31µM*! | ? | ? | ? | i
S=C(Nc1ccc(Br)cc1Cl)N1CCCC1 | . | 9.2 | 2.6% | 2.9% | .
Cc1ccc(S(=O)(=O)NCCCNS(=O)(=O)c2ccccc2[N+](=O)[O-])cc1 | i | -3.3 | -3.6% | 0.0% | i
C[C@H](CO)N1C[C@H](C)[C@@H](CN(C)C(=O)C2CCCCC2)OCc2cn(nn2)CCCC1=O | i | 22.3 | 15.8% | 10.1% | i
O=C(Nc1ccc(N2CCCC2)cc1)c1cc(Br)ccc1Cl | 20.6µM* | -23.8 | ? | ? | ?
CCc1nc2c(OCCOc3ccc(F)cc3)cccn2c1N(C=O)Cc1ccccc1 | i | -59.0* | 5.9% | ? | i
COc1cccc(CNC(=O)c2c(C)nn(-c3ccc(F)cc3)c2-n2cccc2)c1 | i | . | . | . | 9.2µM*
Fc1ccc(NC(=S)NNc2ncc(C(F)(F)F)cc2Cl)c(F)c1 | 20.6µM* | -9.9 | 16.4µM* | ? | 14.6µM*
CN(C)CCN(C(=O)c1ccco1)c1nc2cc3c(cc2s1)OCCO3 | ? | 6.9 | -12.5% | -22.0% | i
O=C(N/N=C/c1ccc([N+](=O)[O-])cc1)c1cccc2cc[nH]c12 | i | -11.6 | -3.8% | -0.6% | i
Cc1ccc(C)c(S(=O)(=O)N2CCN(C(=O)c3cccn3C)CC2)c1 | i | -7.9 | 0.6% | 0.7% | i
O=C(NC(NC(=O)c1ccccc1)c1cccc([N+](=O)[O-])c1)c1ccccc1 | i | 25.7 | 9.1% | -2.4% | i
CCc1ccc(/C=N/n2c(C)cc(C)c(C#N)c2=O)cc1 | i | 26.8 | 12.8% | 6.4% | 9.2µM*
COC(=O)c1ccc(OCC2c3cc(OC)c(OC)cc3CCN2C(=O)c2ccc(OC)cc2)cc1 (configuration not stated) | i | . | . | . | i
Cc1nc2c(O)c3c(c(O)c2nc1C)C1C=CC3CC1 | i | 0.0 | 16.4µM* | ? | ?
Cc1ccc(S(=O)(=O)NCC(C)n2cncn2)cc1 (configuration not stated) | i | -2.7 | 12.8% | -3.1% | i
O=C1C2C(c3ccccc3)C=CC(c3ccccc3)C2C(=O)N1c1ccccn1 (configuration not stated) | i | -7.0 | -2.7% | 1.1% | i
O=C(/C=C/c1ccc(Cl)cc1)NC(=S)Nc1ccc(NC(=O)c2ccco2)cc1 | i | -6.3 | ? | ? | i
CC1(C)Cc2c(sc(NC(=O)c3ccc4c(c3)OCCO4)c2C(N)=O)C(C)(C)N1 | i | -67.0* | ? | ? | i
COc1ccc(-c2c3c(nc4sc5c(Cl)nc(C)nc5c24)CCC3)cc1 | 7.31µM* | 6.1 | 11.3% | 14.4% | ?
CCCC1C(=O)Nc2ccccc2N1C(=O)c1ccc(C(C)(C)C)cc1 (configuration not stated) | i | -82.1* | ? | 9.2µM* | i
Cc1cc(-c2ccc(/C=N/n3cnnc3)o2)c(C)c([N+](=O)[O-])c1 | i | -70.5* | 2.6% | 9.4% | i
CCN1CCc2nc3sc(C(=O)Nc4cccc(Cl)c4C)c(N)c3cc2C1 | 16.4µM* | . | . | . | 6.51µM*
COc1ccccc1NC(=O)c1c(N=Cc2c(O)ccc3ccccc23)cnn1C | 20.6µM* | 61.5 | 5.8µM* | 8.2µM* | ?
CC(=O)Nc1ccc(-c2ccnc3c2CC(C)(C(=O)NCc2ccco2)O3)cc1 (configuration not stated) | 10.3µM* | 54.8 | 2.59µM* | ? | i
SMILES | KB-3-1 cytotox | IL-1B inflam inh | HT1080 IDH1KD tx | HT1080-NT tox | KB-V1 cytotox
CCn1cc(C(=O)NCCc2ccccc2)c(=O)c2cc(S(=O)(=O)N3CCc4ccccc4C3)ccc21 | i | . | . | . | i
O=S(=O)(/C=C/c1ccccc1)Oc1ccccc1 | ? | -88.9* | ? | ? | i
O=C1/C(=C\c2cccs2)N=C(c2cccs2)N1Nc1ccccc1 | i | -60.9* | -15.5% | -29.1% | i
Cc1cc(C)c(C)c(OCCN2CCOCC2)c1 | i | 39.6 | 1.0% | -5.0% | i
CC12CCC(O)CC1=CCC1C2CCC2(C)C3=NN=CC3CC12 (configuration not stated) | ? | 54.4 | 32.6µM* | ? | ?
O=C(O)CCCNC(=O)CCCn1nnc2ccccc2c1=O | i | 9.4 | 10.6% | 13.0% | i
CCOC(=O)C1(CC2CCCCO2)CCN(S(=O)(=O)c2ccccc2)CC1 (configuration not stated) | i | 8.8 | -0.8% | 15.9% | i
COc1ccc(Cl)cc1NC(=O)CN(C)C(=O)c1ccc(N2CCCCCC2)c([N+](=O)[O-])c1 | ? | -6.0 | -17.2% | -0.6% | ?
O=C(CCC1CCCCC1)Nc1cccnc1 | i | 12.7 | 2.2% | 4.7% | i
Cc1ccc(Cn2cnc3ccccc32)cc1 | i | -53.9* | ? | -25.5% | ?
CC1CCCN(c2nc(-c3cccnc3)nc3scc(-c4ccccc4)c23)C1 (configuration not stated) | i | -60.9* | -17.7% | 1.4% | ?
COCCn1c(C)cc(C(=O)CSc2cc(C)c3ccc(OC)cc3n2)c1C | ? | 6.2 | -17.1% | -19.8% | i
C=CCn1c(N)c(C(=O)Nc2ccccc2)c2nc3ccccc3nc21 | ? | -61.9* | -13.2% | 2.4% | i
CC(=O)c1ccc(NC(=S)NC(=O)/C=C/c2ccco2)cc1 | i | -1.0 | -2.5% | -4.5% | i
O=C(Nc1ccc(Oc2cccc(C(F)(F)F)c2)nc1)c1ccccc1 | i | -3.9 | -11.9% | ? | i
Cc1ccc(NC(=O)C2Cc3ccccc3CN2C(=O)c2ccco2)cc1S(=O)(=O)N(C)C (configuration not stated) | i | -12.9 | 1.0% | -1.4% | i
CCc1cccc(NC(=O)c2cc3c(=O)n(Cc4ccc(OC)cc4)ccc3nc2C)c1 | i | . | . | . | i
CS(=O)(=O)c1nc(S(=O)(=O)c2ccc(Cl)cc2)c(N2CCOCC2)s1 | ? | -76.3* | 4.2% | 5.3% | i
Cc1ccc(C)c(OCCC(=O)NNC(=O)c2cc(C)oc2C)c1 | i | -24.9 | -2.3% | -0.3%[9.24 µM] | i
CC(C)CNC(=O)C1(C)CCN1C(=O)c1ccc(C(C)(C)C)cc1 (configuration not stated) | i | 50.7 | -27.1% | 5.8% | i
COCCNC(=O)C1(C)CCCN(C(=O)COc2ccccc2)C1 (configuration not stated) | i | -84.6* | 4.7% | ? | i
CC(NCc1ccccc1O)c1ccccc1 (configuration not stated) | i | 9.8 | -3.1% | 2.2% | i

Screening data from PubChem.
